# Source: PubChem
# Only some compounds are listed: those with a hit (about 9.3% of all), similar ones and a draw of the others.
# NPC1 promoter act: qHTS Assay for NPC1 Promoter Activators; Huh7 NPC1 promoter luciferase reporter, 24 h; AID 485313, 2010; Potency, µM (doses to about 9.22 µM), without a hit: at the highest dose activation, hits mostly activators; 2.4% of 320,000 active; further: % of control where 0% means no effect; nearly all actives have a fitted effect of over 60% in size
#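 Cells: Huh7 expressing luciferase under the NPC1 promoter, 1500/well. Seeded 2 h, compound added, incubated 24 h at 37 °C. Luciferase reagent, 10 min ambient, then luminescence.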
# FLuc counter: qHTS profiling assay for firefly luciferase inhibitor/activator using purifed enzyme and Km concentrations of substrates (counterscreen for miR-21 project) | Luciferin 4-monooxygenase (Photinus pyralis), P08659 | Potency, µM (doses to about 57.5 µM), without a hit: at the highest dose activity change, negative = inhibition, hits mostly inhibitors | purified FLuc, Km substrates, luminescence inhibition | 6.9% of 360,000 active | AID 588342, 2011;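 further: plate controls were vehicle for no effect and reference inhibitor for full effect; nearly all actives have a fitted effect of over 55% in size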
# Target sequence (P08659 whole entry, looked up): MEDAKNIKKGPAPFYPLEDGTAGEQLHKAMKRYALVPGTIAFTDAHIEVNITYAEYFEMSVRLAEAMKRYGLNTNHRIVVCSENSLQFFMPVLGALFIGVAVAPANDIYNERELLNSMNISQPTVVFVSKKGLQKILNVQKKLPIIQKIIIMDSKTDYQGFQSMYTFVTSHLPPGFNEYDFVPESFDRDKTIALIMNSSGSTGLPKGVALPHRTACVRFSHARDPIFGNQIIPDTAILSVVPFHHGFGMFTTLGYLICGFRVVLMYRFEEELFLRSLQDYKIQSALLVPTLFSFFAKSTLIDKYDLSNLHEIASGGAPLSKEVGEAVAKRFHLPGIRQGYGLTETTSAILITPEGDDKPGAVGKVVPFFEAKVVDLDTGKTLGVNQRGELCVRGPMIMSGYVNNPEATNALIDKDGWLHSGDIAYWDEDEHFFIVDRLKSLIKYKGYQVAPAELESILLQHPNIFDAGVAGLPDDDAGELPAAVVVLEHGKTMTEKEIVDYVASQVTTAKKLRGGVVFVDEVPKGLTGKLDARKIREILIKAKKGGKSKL
#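 Purified P. pyralis luciferase (10nM final) with 10uM D-luciferin and 10uM ATP (Km levels) in 50mM Tris acetate pH 7.5, 10mM Mg acetate, 0.01% Tween-20, 0.05% BSA; qHTS 6-point titration, ~60 µM downward; luminescence read.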
# ELG1 repair inh: qHTS screen for small molecules that inhibit ELG1-dependent DNA repair in human embryonic kidney (HEK293T) cells expressing luciferase-tagged ELG1. HEK293T ELG1-luciferase reporter, luminescence, 16 h; DNA damage induced by 5-fluorouridine. Potency, µM (titrated, usually from 46.1 µM), without a hit: at the top dose activity change, negative = inhibition, usual class: inhibitors. 2.3% of 330,000 active. AID 504467, 2011; further: on the % scale 0 is the no-effect control and ±100 the full control effect; nearly all actives have a fitted effect of over 55% in size
#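 Cells (2,000 per well) received 5-fluorouridine plus test compound or DMSO and were incubated 16 hr at 37 °C, 5% CO2. Luciferase activity was read by luminescence 30 min after ONE-Glo addition; signal suppression marked inhibition of damage-induced ELG1 function.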
# Rab9 prom act: qHTS Assay for Rab9 Promoter Activators; 2.8% of 320,000 active; Huh7 Rab9 promoter-luciferase reporter, luminescence, 24 h; Potency, µM (doses to about 9.22 µM), without a hit: at the top dose activation, negative = inhibition, most hits filed as activators; AID 485297, 2010; further: % of control where 0% means no effect; nearly all actives have a fitted effect of over 60% in size
#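 Luminescence read-out: Huh7 cells stably expressing Rab9-luciferase, treated 24 h with compound at 37 °C, then lysed with luciferase reagent for 10 min at ambient before reading.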
# SMN2 splice enh: qHTS Assay for Enhancers of SMN2 Splice Variant Expression. HEK293 SMN2-luciferase splicing reporter, luminescence, 30-36 h. Potency, µM (series often up to 46.1 µM), for the others: top-dose activity change, positive = activation, hits mostly activators. 2.8% of 210,000 active. AID 1458, 2008; further: % of control where 0% means no effect; nearly all actives have a fitted effect of over 55% in size
#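 qHTS luciferase splicing reporter: luminescence rises when SMN2 exon 7 is included in transfected HEK293 cells. Compound exposure lasted 30-36 h at 37C, with 4.5 mM final sodium butyrate as control, followed by a ONE-Glo read.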
# ELG1 genotox: qHTS screen for small molecules that induce genotoxicity in human embryonic kidney (HEK293T) cells expressing luciferase-tagged ELG1; HEK293T ELG1-luciferase reporter, luminescence, 16 h; Potency, µM (series often up to 46 µM), for inactives: at the top dose activity change, positive = activation, actives largely listed as activators; 1.3% of 330,000 active; AID 504466, 2011; further: % of control where 0% means no effect; nearly all actives have a fitted effect of over 60% in size
#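 HEK293T cells expressing luciferase-tagged ELG1 were treated with compound or DMSO for 16 hr at 37°C. Luciferase activity was then read after 30 min with ONE-Glo at room temperature; rising signal flags genetic stress.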
# * marks the source's active call; other numbers are inactive results; ? = inconclusive; . = no result given; [ ] = another dose, or the depositor's remark. The call rests on the fitted dose curve; in most records, active means well fitted curve in the direction sought with a large enough effect; inconclusive means small, poorly fitted or top-dose-only effect, or another doubt; inactive means no such curve, though single readings can be large; an effect the other way counts as inactive or inconclusive. Potency means the concentration at half of the fitted maximal effect.
SMILES,NPC1 promoter act,FLuc counter,ELG1 repair inh,Rab9 prom act,SMN2 splice enh,ELG1 genotox
Cc1ccccc1Cn1nnc(-c2cccc(C(=O)O)c2)n1,0.45µM*,4.3µM*,?,0.79µM*,7.9µM*,1.6µM*
COc1cccc(Nc2nnc(SCC(=O)Nc3sccc3C(N)=O)s2)c1,1%,11µM*,15µM*,-2%,-18%,-22%
CCN(Cc1ccccc1)Cc1c(O)ccc2c(=O)c(-c3ccc(Cl)cc3)c(C(F)(F)F)oc12,.,-1%,.,.,2%,.
Cc1ccc(-c2onc3ccc(C4OCCO4)cc23)cc1,27%,7.6µM*,?,?,-1%,10%
Cc1ccc2c(COC(=O)CNS(=O)(=O)c3ccccc3)cc(=O)oc2c1,.,.,?,.,.,5%
Cc1noc(C)c1C(=O)Nc1nc2ccc(Cl)cc2s1,?,2.4µM*,?,?,.,?
CC1CCc2sc(C(=O)NNC(=S)NC3CC3)cc2C1 (stereo unspecified),?,-16%,?,1.1µM*,.,2%
Cc1noc(C)c1NC(=O)N(C)C[C@H]1Oc2ccc(NC(=O)c3ccncc3)cc2C(=O)N([C@H](C)CO)C[C@@H]1C,.,.,13%,.,.,4%
COc1ccc(CCNC(=O)c2ccc3c(c2)N(Cc2ccc(F)cc2)C(=O)c2ccccc2S3(=O)=O)cc1OC,.,1%,.,.,?,.
COc1ccc(-c2cc(C(=O)OCC(=O)Nc3cc(C)on3)c3ccccc3n2)cc1OC,3%,?,-12%,-1%,-6%,6%
O=C(CNC(=O)c1ccc(-c2ccccc2)cc1)Nc1ccc(S(=O)(=O)Nc2ncccn2)cc1,-2%,17µM*,26%,13%,.,-2%
CCN(c1cccc(C)c1)S(=O)(=O)c1cc2c3c(c1)CCN3C(=O)CC2,0%,2%,0%,-2%,.,11%
CC(C)n1cc(CN2CCN(CCc3ccccc3)C(CCO)C2)cn1 (stereo unspecified),3%,5%,6%,-7%,.,0%
C(C#CCCCCCCCCC[n+]1ccccc1)#CCCCCCCCCC[n+]1ccccc1,-33%,5%,18µM*,-34%,.,-9%
COc1ccccc1NC(=O)Cn1c(=O)n(-c2ccccc2Cl)c(=O)c2sc3ccccc3c21,.,-7%,.,.,1%,.
CC(C)CCn1cnc2c(oc3nc4c(cc32)CCCC4)c1=O,0.5µM*,1.7µM*,?,0.45µM*,.,?
CCOC(=O)c1cc2nc(-c3ccccc3)cc(C)n2n1,-2%,5%,-5%,2%,.,-2%
Cc1coc2c1c(C)cc1oc(=O)c(CC(=O)NCCCN3CCCC3=O)c(C)c12,-1%,?,1%,-8%,.,8%
Cc1cccc(-n2ncc3c(N(C)Cc4ccccc4)ncnc32)c1,4µM*,2.4µM*,?,3.5µM*,.,?
CC(CCc1ccccc1)NC(=O)CN1CCN(c2ccc(O)cc2)CC1 (stereo unspecified),0%,4%,?,-2%,-15%,-1%
COc1ccc2nc(NC(=O)CSc3nc4cccnc4n3C)sc2c1,-4%,-3%,?,-1%,-43%,-4%
COc1ccccc1CCC(=O)Oc1ccc(C#N)cc1OC,-3%,21µM*,3%,-3%,.,12%
CCOC(=O)Cc1csc(NC(=O)COc2cccc(C)c2)n1,3%,?,-6%,-1%,2%,-2%
COc1ccc(CCC(=O)N2CCCC(Nc3ccc(C)c(C)c3)C2)cc1OC (stereo unspecified),2%,-2%,-27%,0%,.,-2%
O=C(CN1CCN(C(=O)c2cccc(S(=O)(=O)N3CCCC3)c2)CC1)Nc1cccc(F)c1,-1%,0%,-2%,-1%,.,-2%
SMILES,NPC1 promoter act,FLuc counter,ELG1 repair inh,Rab9 prom act,SMN2 splice enh,ELG1 genotox
CSCC[C@H](N)C(=O)N1CCC(C(=O)N[C@H](C(=O)NCc2ccccc2F)C(C)C)CC1,0%,0%,-14%,-4%,.,-2%
O=[N+]([O-])c1ccc(/C=N/Nc2nc3ccccc3o2)cc1,2µM*,-21%,?,2µM*,.,?
O=C(c1ccco1)N1CCN(c2ncnc3c2[nH]c2ccc(Br)cc23)CC1,-1%,?,23µM*,-8%,-56%,-17%
CN(C)S(=O)(=O)c1ccc(Cl)c(C(=O)Nc2cccc([N+](=O)[O-])c2)c1,-14%,0%,8.2µM*,-18%,-59%,-7%
O=C(Nc1ccc(-c2nc3ccccc3o2)cc1)c1cccnc1,2.2µM*,2.7µM*,?,1.6µM*,8.9µM*,?
O=C(C1CCC1)N1CCc2cc(S(=O)(=O)N3CCN(c4ccccc4)CC3)ccc21,.,1%,.,.,-2%,.
O=C(/C=C/c1ccc(S(=O)(=O)N2CCOCC2)cc1)Nc1ccc(F)c(F)c1F,.,.,21µM*,.,.,-3%
Cc1cc(Cl)ccc1N(CC(=O)NCCSCc1ccco1)S(C)(=O)=O,-8%,-2%,12%,-8%,.,0%
CCOC(=O)c1ccc(N/N=C/c2cc(Br)cc([N+](=O)[O-])c2O)cc1,-3%,1.2µM*,-1%,0%,-69%,-13%
COCCCNC(=O)/C(C#N)=C/c1c(N2CCN(c3cccc(Cl)c3)CC2)nc2c(C)cccn2c1=O,-6%,2%,23µM*,-1%,.,-14%
CCOc1cc(/C=C2\C(=O)N(CCC#N)N=C2C)ccc1OCC(N)=O,-1%,-14%,16%,-8%,27%,2%
N[C@@]1(C(=O)O)CN[C@@H](C(=O)O)C1,.,.,.,.,-7%,.
Cc1ccccc1OCC(=O)N(Cc1nc(-c2ccccc2)no1)C(C)C,-3%,-1%,-13%,1%,8%,0%
CCOc1ccc(N2CC(C(=O)N3CCCC3)CC2=O)cc1 (stereo unspecified),-5%,0%,14%,-7%,.,4%
COc1ccc(N2CC(C(=O)N/N=C/c3ccc(C)cc3)CC2=O)cc1 (stereo unspecified),-30%,-1%,-10%,-30%,-22%,2%
COc1ccc2c(c1)O[C@@H](c1ccc3c(c1)OCO3)[C@H](OC(=O)N[C@H]1CCCc3ccccc31)C2=O,.,.,.,.,-4%,.
CCOc1cc(/C=C2/SC(=S)NC2=O)ccc1OC(=O)c1ccco1,4%,24µM*,?,13%,-4%,0%
O=C(Nc1ccccc1C(F)(F)F)c1cc2ccccc2o1,2.5µM*,3.4µM*,?,2.2µM*,.,10µM*
COc1ccc(NC(=O)n2ncc3c(C)cccc32)cc1OC,2.2µM*,1.9µM*,?,3.2µM*,.,?
COc1ccc(C(=O)NNC(=O)c2ccccn2)cc1,0.32µM*,0.085µM*,?,0.32µM*,2.5µM*,0.15µM*
